The record followed here is PubChem BioAssay (EPA / NIEHS).

“And” between values parts separate entries of the source, which are not always exact repeats. Equal values may be shown once. Results filed as inconclusive are left out. More than one record can exist for a structure, and the calls need not agree. The source made the active and inactive calls. The calls were made as follows: active = hit-call score of the fitted dose curve at least 0.9, where 1 is the maximum; inconclusive = response in the unintended direction; inactive = score below 0.9.

Sequence of Cellular tumor antigen p53 (Homo sapiens) (P04637 whole entry, looked up): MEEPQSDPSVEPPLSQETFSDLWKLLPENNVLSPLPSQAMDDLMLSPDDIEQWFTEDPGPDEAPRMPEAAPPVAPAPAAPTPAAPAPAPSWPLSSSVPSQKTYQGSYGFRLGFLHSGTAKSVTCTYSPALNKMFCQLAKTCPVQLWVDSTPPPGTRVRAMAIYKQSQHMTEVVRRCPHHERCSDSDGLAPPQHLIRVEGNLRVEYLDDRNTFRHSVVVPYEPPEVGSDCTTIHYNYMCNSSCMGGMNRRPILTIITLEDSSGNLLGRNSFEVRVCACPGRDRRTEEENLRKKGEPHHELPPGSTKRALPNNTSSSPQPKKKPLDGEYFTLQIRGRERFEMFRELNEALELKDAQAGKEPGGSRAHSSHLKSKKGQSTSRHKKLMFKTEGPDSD

One test addresses Cellular tumor antigen p53 (Homo sapiens) (UniProt P04637). As to the kind of experiment: TOX21_p53_BLA_p2_ratio: Tox21 HCT-116 p53 Agonism Beta-lactamase Assay, Ratio, Phase 2 (AID 2283592). In short, it runs like this:
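Plated HCT116 p53-bla cells (4000/well) received compound after 5 h, then 16 h at 37C/5% CO2. CCF4-AM added, 2 h RT. Ratio of 460 to 530 nm emission taken as the p53 reporter signal.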
Take `CCCCOC(=O)C(C)CC` (stereo not drawn): the result was inactive.

Turning to `c1ccc(Nc2cccc3ccccc23)cc1`, the half-maximal activity concentration (AC50) (in general, the concentration giving half of the maximal activity seen) was 77.1 µM (active) and 81.1 µM (active).

On to `CCCCC/C=C\C/C=C\CCCCCCCC(=O)O`, for which the AC50 was 72.9 µM (active) and the outcome was inactive.

Take `CCCCCCCCCCCC(=O)OCC`: the outcome was inactive.

In the case of `Oc1ccccc1Cc1ccccc1O`, the result was inactive.

`COc1ccc(C(=O)/C(Br)=C\C(=O)O)cc1`: the AC50 is 24.8 µM (active) and 24.2 µM (active).

Take `C=C(C)C(=O)OCC(O)COc1ccc(C(C)(C)c2ccc(OCC(O)COC(=O)C(=C)C)cc2)cc1` (stereo not drawn): the outcome was inactive.

On to `Oc1ccc(-c2ccccc2)c(Cl)c1`, for which the outcome was inactive.

For `COc1ccc(-c2coc3cc(O)cc(O)c3c2=O)cc1`, the AC50 was 71.6 µM (active) and 72 µM (active).

Tested on in a further test: not listed separately
As to the kind of experiment: TOX21_p53_BLA_p3_viability: Viability Assessment in the Tox21 HCT-116 p53 Agonism Beta-lactamase Assay, Phase 3 (AID 2283593).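 Also: cells exposed to compound for 16 h before reading.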 In short, it runs like this: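 HCT116 cells, 4000/well, dosed 5 h after plating by pin transfer (217-fold dilution from DMSO stock) and incubated 16 h at 37C, 5% CO2. Viability read as ATP luminescence with CellTiter-Glo after 30 min at room temperature.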
As to `c1ccc(Nc2cccc3ccccc23)cc1`, the outcome was inactive.

On to `Oc1ccc(-c2ccccc2)c(Cl)c1`, for which the result was inactive.

In the case of `COc1ccc(-c2coc3cc(O)cc(O)c3c2=O)cc1`, the molecule was classed as inactive.
